From paper PMC5540273 (PLoS ONE, 2017)

Assays:
Details in all cases: concentration: 1 μM, replicates: in singlicate; n = 1
SRPK2 = test system: SRPK2
SRPK3 = test system: SRPK3
STK16 = test system: STK16
STK33 = test system: STK33
STK35 = test system: STK35
STK36 = test system: STK36
STK39 = test system: STK39
SYK = test system: SYK
SgK110 = test system: SgK110
TAK1 = test system: T1, TAK1
T1 construct: gene MAP3K7
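Also: KINOMEscan kinase panel screen.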

Row | SMILES | %Inh (SRPK2) [%] | %Inh (SRPK3) [%] | %Inh (STK16) [%] | %Inh (STK33) [%] | %Inh (STK35) [%] | %Inh (STK36) [%] | %Inh (STK39) [%] | %Inh (SYK) [%] | %Inh (SgK110) [%] | %Inh (TAK1) [%]
1 | CNc1nc(-c2ccc3c(N)n[nH]c3c2)cc(N2C[C@@H](C(=O)NC3CCCCC3)OC[C@H]2C)n1 [GSK2375584] | 30 | 0 | 16 | 13 | 0 | 22 | 6 | 26 | 0 | 0
2 | CC(=O)c1cccc(NC(=O)NC2CCN(c3ccnc(Nc4ccc(F)cc4)n3)C2)c1 (centres unmarked) [GSK1379710] | 28 | 0 | 1 | 6 | 1 | 0 | 25 | 29 | 0 | 0
3 | COc1ccc(CSc2nnc(-c3ccc4nccn4c3)o2)cc1C(F)(F)F | 0 | 16 | 3 | 2 | 16 | 10 | 0 | 0 | 0 | 33
4 | COC(=O)c1cccc(NC(=O)NC2CCN(c3ccnc(Nc4ccc(F)cc4)n3)C2)c1 (centres unmarked) [GSK1379725] | 0 | 0 | 0 | 0 | 0 | 0 | 1 | 17 | 0 | 0
5 | Cc1c(Cn2c(C)c(C)n3c(=O)cc(N4CCOCC4)nc23)cccc1C(F)(F)F [GSK2328680] | 45 | 2 | 0 | 65 | 0 | 0 | 0 | 32 | 0 | 0
6 | Nc1nccc(-c2c(-c3ccc(F)cc3)ncn2C2CCN(Cc3ccccc3)CC2)n1 [SB-219980] | 0 | 0 | 0 | 33 | 79 | 29 | 0 | 0 | 0 | 7
7 | Cc1ccc(NC(=O)Nc2ccc(Cl)cc2)cc1-c1ccc(C(=O)Nc2ccncc2)cc1 [GSK1398472] | 0 | 46 | 0 | 0 | 0 | 1 | 0 | 31 | 10 | 0
8 | Cc1c(Cn2c3ccccc3n3c(=O)cc(N4CCOCC4)nc23)cccc1C(F)(F)F [GSK2306394] | 0 | 0 | 11 | 6 | 0 | 0 | 0 | 5 | 0 | 0
9 | CC(C)c1ccc(O)cc1Nc1ccnc2ccc(C(F)(F)F)cc12 [GW482059] | 0 | 16 | 0 | 19 | 0 | 0 | 0 | 23 | 0 | 0
10 | O=C(Nc1n[nH]c2cc(-c3ccsc3)ccc12)C1CC1 [SB-732932] | 0 | 75 | 23 | 0 | 0 | 2 | 0 | 13 | 0 | 7
11 | Cl.Cl.Cl.N#Cc1ccc(CCNc2nccc(-c3cccc(CN4CCNCC4)c3)n2)cc1 [GSK2137462] | 0 | 0 | 22 | 100 | 0 | 0 | 0 | 9 | 23 | 4
12 | CS(=O)(=O)CCNCc1nc(-c2ccc3ncnc(Nc4ccc5c(cnn5Cc5ccccc5)c4)c3c2)cs1.Cl.Cl [GW569716] | 33 | 9 | 0 | 0 | 0 | 0 | 0 | 13 | 0 | 0
13 | Cc1ccc(NC(=O)Nc2ccccc2F)cc1-c1ccc(C(=O)Nc2ccncc2)cc1 [GSK1398477] | 0 | 28 | 11 | 8 | 21 | 6 | 0 | 44 | 0 | 0
14 | CC(=O)c1c(C)c2cnc(Nc3ccn(C)n3)nc2n(C2CCCC2)c1=O | 0 | 0 | 55 | 0 | 5 | 0 | 0 | 0 | 0 | 11
15 | COC(=O)C(Cc1ccccc1)NC(=O)NC1CCN(c2ccnc(Nc3ccc(F)cc3)n2)C1 (centres unmarked) [GSK1379714] | 38 | 0 | 19 | 8 | 0 | 31 | 10 | 34 | 0 | 0
16 | COc1ccc(Nc2nccc(-c3ccc(NC(=O)c4cc5cc(F)ccc5[nH]4)cc3)n2)cc1 [GSK1229496] | 14 | 7 | 2 | 0 | 0 | 0 | 0 | 8 | 0 | 0
17 | Cc1ccccc1-c1cc(-c2c[nH]nc2-c2ccccn2)ccn1 [GW680061] | 3 | 4 | 0 | 0 | 0 | 0 | 10 | 36 | 0 | 0
